Assay results: PubChem BioAssay AID2620 (National Center for Advancing Translational Sciences (NCATS), 2010)
Results filed as inconclusive are left out. Calls of active or inactive are those of the source. Calls follow the shape of the dose curve; as a rule, active = well fitted curve in the direction sought with a large enough effect; inconclusive = small, poorly fitted or top-dose-only effect, or another doubt; inactive = no such curve, though single readings can be large or run the other way.

target: Pyruvate kinase PKM (Homo sapiens) (UniProt P14618); experiment: Secondary LDH Assay for Activators of Human Pyruvate Kinase M1 Isoform: for Probe SAR; conditions: purified hPK-M1, LDH-coupled NADH fluorescence kinetic; series mostly up to 58.2 µM
Excerpt: NIH Chemical Genomics Center [NCGC]
Matthew G. Vander Heiden, M.D., Ph.D. [Harvard Medical School, 77 Avenue Louis Pasteur, Boston, MA 02115]
Human pyruvate kinase […] (hPK-M1)enzyme was supplied as a highly purified (>95% pure) preparation from Harvard Medical School and a secondary assay was used to evaluate compounds. This assay couples the formation of pyruvate from […] using lactate dehydrogenase (LDH) and NADH. The depletion of NADH is followed in a fluorescent-based kinetic assay that follows the formation of pyruvate to lactate, as catalyzed LDH. Pyruvate kinase substrates, PEP and ADP, were present in the assay at 0.1 mM and 4 mM respectively. In this kinetic assay initial rates were determined by following the fluorescence of NADH depletion.
NCGC Assay Protocol Summary:
Three uL of substrate mix (final concentration, 50 mM Tris-Cl pH 8.0, 200 mM KCl, 15 mM MgCl2, 0.1 mM PEP, 4.0 mM ADP, and 0.2 mM NADH) was dispensed into black-solid 1536 well plates. 23 nL of compounds were delivered by a pin tool and 1 uL of enzyme mix (final concentrations, 10 nM hPK-M1 and 1 uM of LDH) was added. Plates were immediately placed in ViewLux (Perkin Elmer) and NADH fluorescence was determined at 30 second exposure intervals for between 3 and 6 minutes. Data were normalized to the uninhibited controls.

Pyruvate kinase PKM (Homo sapiens), sequence (P14618 whole entry, looked up, canonical isoform): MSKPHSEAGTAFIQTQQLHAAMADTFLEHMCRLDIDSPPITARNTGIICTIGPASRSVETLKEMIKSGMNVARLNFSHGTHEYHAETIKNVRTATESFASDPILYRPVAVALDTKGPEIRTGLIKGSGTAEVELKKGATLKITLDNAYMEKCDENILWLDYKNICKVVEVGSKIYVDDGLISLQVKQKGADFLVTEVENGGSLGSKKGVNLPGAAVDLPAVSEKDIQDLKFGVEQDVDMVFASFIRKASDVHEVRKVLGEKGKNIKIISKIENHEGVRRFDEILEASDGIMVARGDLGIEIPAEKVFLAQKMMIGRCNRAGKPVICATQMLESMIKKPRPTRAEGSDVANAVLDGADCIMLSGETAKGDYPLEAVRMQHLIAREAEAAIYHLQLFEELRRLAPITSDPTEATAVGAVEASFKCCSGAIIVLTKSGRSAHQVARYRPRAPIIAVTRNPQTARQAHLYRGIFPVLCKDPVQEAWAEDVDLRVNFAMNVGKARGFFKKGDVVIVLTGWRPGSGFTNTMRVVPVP

outcome, inactive:
Cc1ccc(Nc2c(-c3ccc(C)o3)nc3cccc(C)n23)cc1
COc1ccccc1NS(=O)(=O)c1ccc2c(c1)CCC(=O)N2
O=C1CCc2cc(S(=O)(=O)Nc3ccc4c(c3)CCC4)ccc2N1
O=C1c2ccccc2C(=O)N1Cc1ccccn1
Cc1ccc(Nc2c(-c3ccc(C)o3)nc3ccccn23)cc1
O=C1c2ccccc2C(=O)N1c1cncc2ccccc12
Cc1ccc(NS(=O)(=O)c2cc3c(cc2-c2ccco2)NC(=O)CO3)cc1C
COc1cccc(N2C(=O)c3ccccc3C2=O)n1
O=C1CCc2cc(S(=O)(=O)Nc3cccc(F)c3)ccc2N1
Cc1ccc(N(C)S(=O)(=O)c2ccc3c(c2)CCC(=O)N3)cc1C
Cc1ccc(NS(=O)(=O)c2cc3c(cc2C)NC(=O)CO3)cc1C
O=C1c2ccccc2C(=O)N1c1ccc(O)cc1
O=C1CCc2cc(S(=O)(=O)Nc3ccc(Cl)c(Cl)c3)c(F)cc2N1
Cc1ccc(N2C(=O)c3ccccc3C2=O)c(C)c1
O=C1c2ccccc2C(=O)N1c1cccc2cccnc12
O=S1(=O)N=C(Oc2ccc(Cl)cc2)c2ccccc21
O=C1c2ccccc2C(=O)N1c1cccc(O)c1
Cc1ccc(-c2nc3ccc(Cl)cn3c2Nc2ccccc2)o1
Cc1ccc2nc(-c3ccc(C)o3)c(Nc3ccc(F)cc3)n2c1
O=C1c2ccccc2C(=O)N1c1ccc2ccccc2n1
Cc1ccc(NS(=O)(=O)c2ccc3c(c2)C(Cl)(Cl)C(=O)N3)cc1C
O=C1CCc2cc(S(=O)(=O)Nc3ccccc3Cl)ccc2N1
Cc1ccc(C)c(OC2=NS(=O)(=O)c3ccccc32)c1
Cc1ccc(NS(=O)(=O)c2cc3c(cc2/C=C/c2ccccc2)NC(=O)CO3)cc1C
COc1cc(N2C(=O)c3ccccc3C2=O)c2ncccc2c1
O=C1c2ccccc2C(=O)N1Cc1ccncc1
O=C1c2ccccc2C(=O)N1c1ccccn1
O=C1CCc2cc(S(=O)(=O)Nc3cccc(Oc4ccccc4)c3)ccc2N1
O=C1CCc2cc(S(=O)(=O)Nc3cccnc3)ccc2N1
Cc1ccn2c(NC3CCCCC3)c(-c3ccc(C)o3)nc2c1
CCNc1cccc(S(=O)(=O)N2CCCN(S(=O)(=O)c3ccc4c(c3)OCCO4)CC2)c1
Cc1ccc(Cl)cc1NS(=O)(=O)c1cc2c(cc1Cl)CCC(=O)N2
COc1cccc(OC2=NS(=O)(=O)c3ccccc32)c1
O=S1(=O)N=C(Oc2cccc(Cl)c2)c2ccccc21
Cc1cccc(NS(=O)(=O)c2ccc3c(c2)CCC(=O)N3)c1
CNc1cccc(S(=O)(=O)N2CCN(S(=O)(=O)c3ccc4c(c3)OCCO4)CC2)c1
Cc1ccc(NS(=O)(=O)c2cc3c(cc2N2CCCCC2)NC(=O)CC3)cc1C
CC(=O)N1c2ccc(S(=O)(=O)Nc3ccc(C)c(C)c3)cc2CC1C (stereo not given)
O=C1c2ccccc2C(=O)N1C1CCCCC1
Cc1ccc(NS(=O)(=O)c2cc3c(cc2Cl)NC(=O)CO3)cc1C
